Results taken from the OligoGym collection.

target: PEAR1; assay: pooled miR-30 sensor sort-seq; sequence = guide strand; conditions: shRNA
Further: reference of the scale not given here.

Sequence	sensor-assay potency score (higher = more potent)
TAGCAGGTCCCGTTCGAGGGGT	-0.75
TCCATGTAGCTGCTCTCCCGGG	-1.66
TAGCTATAGCTGTAGCTTCGGT	-1.04
ATTGCTGTAGCTATAGCTGTAG	-0.261
TTCATCTCCATGTAGCTGCTCT	0.0491
TTGCCTTTTTGCCAGTGCCGAT	-1.65
TATAGCTGTAGCTTCGGTCCAG	0.0436
TAGTAGTGACTGTAGCTCGGAG	-0.228
TTGGTGGTGGTAGTGAAGCTTT	-1.22
TCTGGCATGACATACTCGGAGC	-0.939
TTGCTGTAGCTATAGCTGTAGC	-1.31
TTTCACATGAGCAGCGTGCAGA	-0.314

target: PEBP1; assay: as above; conditions: shRNA

Sequence	sensor-assay potency score (higher = more potent)
TAAAATCACATTGTGTACCATT	-0.719
TAATCGGAGAGGACTGTGCCAC	-0.276
TATTATACATGCAACACTGAAC	-0.804
TTCTTTTTTACATTCTGGGTTG	-0.707
TAACACGTGCCAGCCACCGGGG	-1.45
ATACATGCAACACTGAACTGGG	0.364
TAAACCAGCCAGACATAGCGGT	-0.718
TGCTCTATCACTGTAGACCTGG	0.029
TATCACTGTAGACCTGGTCTTT	-0.444
TTTCTTTTTTACATTCTGGGTT	0.0306
TATACATGCAACACTGAACTGG	0.186
TTTGATCAAAACATAAATCAGA	-0.67

target: PECR; assay: as above; conditions: shRNA

Sequence	sensor-assay potency score (higher = more potent)
TTCCATACCAACTATAAGCTTT	-0.179
TCTGGGAATAAATAACTCCAGG	-1.4
TAAACTGCTTTGCACATGTAGA	-1.07
TTTGACAACAGAAAGGTCCCCT	0.815
TAGAACTGATGTGTTCAGCAGG	-0.616
TATGGGAATGACTCGTGCCTGC	-0.624
TCAATCTCTCCAACTTACGGGA	-0.32
TTCAATCTCTCCAACTTACGGG	0.0068
TTAAAGGTCTCCTTCATCTTTT	-0.272
TTCATCTTTTTGACAACAGAAA	-1.6
TTGATCCGTATTCCACTGCAGG	-0.697
TAGTTCTCCACAGCAGTCTGGG	-0.504

target: PEG10; assay: as above; conditions: shRNA

Sequence	sensor-assay potency score (higher = more potent)
TGCAATGTGAGGCAACACCAGC	-1.84
TAGTTGTGCATCAGGTAGTGGG	-0.718
TTCCACTTGCTCTCGAAGGGTG	-0.417
TGTCAGCGTAGTGACCTCCTGT	-0.0667
